From PubChem BioAssay (NCI)
This is part of a sample that, as a whole, favours compounds with a hit. Of some 79,000 tested, about 15% had one in any assay. Activity calls are given as the source filed them. No stated cut-off is given here; in the data, active means growth inhibition above about 70%; inactive means the rest.

Assays:
[1] = NCI Yeast Anticancer Drug Screen. Data for the rad52 strain (AID 147);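 further: 0% = growth of vehicle-treated control cultures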; settings: S. cerevisiae rad52 mutant growth inhibition, active compounds read high
In short: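 Vehicle-treated cultures served as the reference for growth inhibition of compound-exposed yeast bearing a DNA repair mutation.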

[2] = NCI Yeast Anticancer Drug Screen. Data for the wt1 strain (AID 149);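 further: 0% = growth of vehicle-treated wt1 cultures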; settings: S. cerevisiae wt1 strain (SPY 50644) growth inhibition, active compounds read high
In short: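 Growth inhibition read against vehicle controls after compound exposure of the wt1 yeast strain.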

[3] = NCI Yeast Anticancer Drug Screen. Data for the rad50EPP+ strain (AID 151);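 further: 0% = growth of vehicle-treated control cultures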; settings: S. cerevisiae rad50 mutant strain, active compounds read high
In short: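 In this screen, rad50EPP+ yeast were exposed to compounds. Growth inhibition was scored against vehicle-treated controls.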

[4] = NCI Yeast Anticancer Drug Screen. Data for the mgt1 strain (AID 153); settings: S. cerevisiae mgt1 mutant growth inhibition, active compounds read high
In short: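 mgt1 strain exposed; growth vs vehicle control recorded as inhibition.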

[5] = NCI Yeast Anticancer Drug Screen. Data for the rad50 strain (AID 155);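 further: 0% = growth of vehicle-only cultures of the same strain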; settings: S. cerevisiae rad50 strain growth inhibition, active compounds read high
In short: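 Readout: growth inhibition relative to vehicle-treated cultures. Compound exposure was carried out in a genetically defined yeast strain deficient in DNA damage repair.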

[6] = NCI Yeast Anticancer Drug Screen. Data for the mec2-1 strain (AID 157); settings: S. cerevisiae mec2-1 strain, active compounds read high
In short: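 Vehicle-treated cultures served as reference for growth inhibition of compound-exposed mec2-1 yeast.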

[7] = NCI Yeast Anticancer Drug Screen. Data for the rad14 strain (AID 159);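 further: 0% = growth of vehicle-treated control cultures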; settings: S. cerevisiae rad14 strain growth inhibition, active compounds read high
In short: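 Growth inhibition vs vehicle controls; genetically altered yeast strain (DNA damage repair defect) treated with test compounds.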

[8] = NCI Yeast Anticancer Drug Screen. Data for the sgs1 mgt1 strain (AID 161);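 further: 0% = growth of cultures given vehicle only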; settings: S. cerevisiae sgs1 mgt1 strain, active compounds read high
In short: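 Read-out: growth inhibition vs vehicle controls. Cells: mutant yeast strain deficient in DNA damage repair.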

[9] = NCI Yeast Anticancer Drug Screen. Data for the CLN2oe strain (AID 163);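 further: 0% = growth of vehicle-only control cultures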; settings: S. cerevisiae CLN2oe strain, active compounds read high
In short: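 Inhibition relative to vehicle-treated yeast is reported. Cells: strain with genetic alteration in cell-cycle control, grown with compound.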

[10] = NCI Yeast Anticancer Drug Screen. Data for the cln2 rad14 strain (AID 165);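 further: 0% = growth equal to vehicle treated cultures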; settings: S. cerevisiae cln2 rad14 strain, active compounds read high
In short: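 Each compound was tested on cln2 rad14 yeast. Inhibition of growth was calculated against vehicle-exposed controls.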

[11] = NCI Yeast Anticancer Drug Screen. Data for the bub3 strain (AID 167); settings: S. cerevisiae bub3 mutant strain, active compounds read high
In short: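 Readout: yeast growth inhibition, expressed relative to vehicle-only wells. The test organism is a mutant strain from a panel with lesions in DNA repair or checkpoint genes.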

[12] = NCI Yeast Anticancer Drug Screen. Data for the wt2 strain (AID 169);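 further: 0% = growth of vehicle-treated yeast cultures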; settings: S. cerevisiae wt2 strain growth inhibition, active compounds read high
In short: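 Inhibition of yeast growth was determined after compound treatment, normalised to controls receiving only vehicle.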

[13] = NCI Yeast Anticancer Drug Screen. Data for the mlh1 strain (AID 171);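 further: 0% = growth of vehicle-treated control cultures of the same strain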; settings: S. cerevisiae mlh1 strain growth inhibition, active compounds read high
In short: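 Vehicle-normalised growth inhibition of a repair- or checkpoint-altered yeast strain following compound treatment.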

[14] = NCI Yeast Anticancer Drug Screen. Data for the sgs1 strain (AID 173);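 further: 0% = growth of vehicle-only control cultures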; settings: S. cerevisiae sgs1 mutant, active compounds read high
In short: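 Screen format: yeast with repair or checkpoint alterations, compound exposure, growth read relative to vehicle.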

[15] = NCI Yeast Anticancer Drug Screen. Data for the mlh1 rad18 strain (AID 175); settings: S. cerevisiae mlh1 rad18 strain growth inhibition, active compounds read high
In short: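 Vehicle-treated cultures served as the reference for growth inhibition in a yeast strain carrying DNA damage repair alterations exposed to each compound.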

[16] = NCI Yeast Anticancer Drug Screen. Data for the rad18 strain (AID 177); settings: S. cerevisiae rad18 mutant growth inhibition, active compounds read high
In short: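 Test articles were incubated with altered yeast defective in DNA damage repair. Results are given as inhibition of growth versus vehicle.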

[17] = at 5.0 µM (retest, dose inferred, filed as 0.5)
[18] = at 50.0 µM (retest, dose inferred, filed as 5.0)

Measured: growth inhibition

S=C(N/N=C/c1ccccn1)Nc1ccc(Cl)cc1
active: [5]; [18] 95% | [6]; [17] 71% | [6]; [18] 95% | [7]; at 100.0 µM 80% | [8]; [18] 96% | [8]; at 50.0 µM 83.8% | [9]; at 100.0 µM 79% | [10]; [18] 90% | [10]; at 50.0 µM 71.9% | [11]; [18] 96% | [11]; at 50.0 µM 79.6% | [15]; [18] 95% | [15]; at 50.0 µM 78.8%
inactive: [1]; at 1.2 µM -5% | [1]; at 3.7 µM -5% | [1]; at 11.0 µM -3% | [1]; at 33.0 µM 15% | [1]; at 100.0 µM 59% | [2]; at 1.2 µM -7% | [2]; at 3.7 µM -5% | [2]; at 11.0 µM -5% | [2]; at 33.0 µM 8% | [2]; at 100.0 µM 42% | [3]; at 1.2 µM -3% | [3]; at 3.7 µM -3% | [3]; at 11.0 µM 1% | [3]; at 33.0 µM -6% | [3]; at 100.0 µM -12% | [4]; at 1.2 µM -7% | [4]; at 3.7 µM -7% | [4]; at 11.0 µM 9% | [4]; at 33.0 µM 16% | [4]; at 100.0 µM 59% | [5]; at 1.2 µM -5% | [5]; at 3.7 µM -7% | [5]; [17] -7% | [5]; at 11.0 µM -27% | [5]; at 33.0 µM 19% | [5]; at 50.0 µM 55.5% | [5]; at 100.0 µM 59% | [6]; at 1.2 µM -5% | [6]; at 3.7 µM -6% | [6]; at 11.0 µM -3% | [6]; at 33.0 µM 10% | [6]; at 50.0 µM 56.2% | [6]; at 100.0 µM 63% | [7]; at 1.2 µM -3% | [7]; at 3.7 µM 0% | [7]; at 11.0 µM 0% | [7]; at 33.0 µM 27% | [8]; [17] 27% | [9]; at 1.2 µM -3% | [9]; at 3.7 µM -14% | [9]; at 11.0 µM -12% | [9]; at 33.0 µM 11% | [10]; [17] 38% | [11]; at 1.2 µM -5% | [11]; at 3.7 µM 0% | [11]; [17] 19% | [11]; at 11.0 µM -2% | [11]; at 33.0 µM -3% | [11]; at 100.0 µM 49% | [12]; at 1.2 µM -6% | [12]; at 3.7 µM -6% | [12]; at 11.0 µM -4% | [12]; at 33.0 µM 9% | [12]; at 100.0 µM 39% | [13]; at 1.2 µM -5% | [13]; at 3.7 µM -9% | [13]; at 11.0 µM -5% | [13]; at 33.0 µM 12% | [13]; at 100.0 µM 51% | [14]; at 1.2 µM -5% | [14]; at 3.7 µM -4% | [14]; at 11.0 µM -2% | [14]; at 33.0 µM 22% | [14]; at 100.0 µM 66% | [15]; [17] 44% | [16]; at 1.2 µM -6% | [16]; at 3.7 µM -3% | [16]; at 11.0 µM -5% | [16]; at 33.0 µM 2% | [16]; at 100.0 µM 67%
